PubChem BioAssay (EPA / NIEHS)
Results filed as inconclusive are left out. Active and inactive are the calls of the source. Rule for the calls, unless noted: active = hit-call score of the fitted dose curve at least 0.9, where 1 is the maximum; inactive = score below 0.9.

Assays:
[1] = target: Oxysterols receptor LXR-alpha (Homo sapiens) (UniProt Q13133); assay: ATG_LXRa_TRANS: Attagene TRANS-FACTORIAL HepG2 Assay for human Liver X Receptor alpha (LXRa) (AID 2282980; active = hit-call score of the fitted dose curve at least 0.9, where 1 is the maximum); conditions: HepG2 Attagene TRANS reporter, LXRa transactivation
In short: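 HepG2 cells were transiently transfected with multiplexed reporter units driven by chimeric LXRa–GAL4 fusion proteins, then dosed for 24 h. Reporter mRNA was quantified by RT-PCR, fluorescent labelling and capillary electrophoresis; gain of signal fitted against DMSO baseline.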

[2] = target: Hepatocyte nuclear factor 4-alpha (Homo sapiens) (UniProt P41235); assay: ATG_HNF4a_TRANS: Attagene TRANS-FACTORIAL HepG2 Assay for human Hepatocyte Nuclear Factor 4 alpha (HNF4a) (AID 2282982; active = hit-call score of the fitted dose curve at least 0.9, where 1 is the maximum); conditions: HepG2 HNF4a transactivation reporter, mRNA readout
In short: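 Gain-of-signal mRNA induction, relative to DMSO vehicle, was read after 24 h compound treatment of HepG2 cells bearing transfected GAL4-UAS reporters. Detection used RT-PCR, 6-FAM primer extension and capillary electrophoresis.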

[3] = target: Transcriptional activator Myb (Homo sapiens) (UniProt P10242); assay: ATG_Myb_CIS: Attagene CIS-FACTORIAL HepG2 Assay for human Myeloblastosis (Myb) Proto-Oncogene Transcription Factor (AID 2282986); conditions: HepG2 Attagene CIS-FACTORIAL Myb reporter transcription; actives raise or lower the signal
In short: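 Reporter mRNA is quantified by RT-PCR and capillary electrophoresis 24 h after dosing HepG2 cells transfected with cis-regulated reporter units, which track endogenous transcription factor activity. Gain and loss of signal are fitted versus DMSO baseline.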

[4] = target: Nuclear respiratory factor 1 (Homo sapiens) (UniProt Q16656); assay: ATG_NRF1_CIS: Attagene CIS-FACTORIAL HepG2 Assay for human Nuclear Respiratory Factor 1 (NRF1) Orphan Gene (AID 2282987); conditions: HepG2 NRF1 cis-element reporter, Attagene multiplex; actives raise or lower the signal
In short: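 Endogenous NRF1-driven reporter transcription in transfected HepG2 cells after 24 h treatment. Readout: RT-PCR products, 6-FAM labelled and resolved by capillary electrophoresis; changes fitted both directions relative to DMSO.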

[5] = ATG_NFI_CIS: Attagene CIS-FACTORIAL HepG2 Assay for human Nuclear Factor I (NFI) (AID 2282989); conditions: HepG2 cis-regulatory reporter, NFI response element transcription; actives raise or lower the signal
In short: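 Reporter transcription driven by endogenous transcription factors in HepG2 cells; 24 h treatment. Quantitation by labelled RT-PCR fragments on capillary electrophoresis, gain- or loss-of-signal relative to DMSO.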

[6] = target: Myc proto-oncogene protein (Homo sapiens) (UniProt P01106); assay: ATG_Myc_CIS: Attagene CIS-FACTORIAL HepG2 Assay for human Myelocytomatosis (Myc) Proto-Oncogene Transcription Factor (AID 2282990); conditions: HepG2, Attagene cis-reporter transcription factor activity; actives raise or lower the signal
In short: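 Transiently transfected HepG2 cells bearing cis-promoter reporter units for endogenous transcription factors; 24 h exposure. Reporter mRNA measured by RT-PCR, 6-FAM primer extension, HpaI cut and capillary electrophoresis; bidirectional fit relative to DMSO.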

[7] = ATG_NF_kB_CIS: Attagene CIS-FACTORIAL HepG2 Assay for human Nuclear Factor Kappa B (NF-kB) (AID 2282991); conditions: HepG2 Attagene cis-factorial NF-kB reporter mRNA; actives raise or lower the signal
In short: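 Readout is reporter transcript level, gain or loss versus DMSO, measured 24 h post-dose via RT-PCR, fluorescent labelling and capillary electrophoresis. Human HepG2 liver cells carried transiently transfected CIS reporter constructs reflecting endogenous factors.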

[8] = ATG_NRF2_ARE_CIS: Attagene CIS-FACTORIAL HepG2 Assay for human Nuclear Factor Erythroid 2 Related Factor 2 (NFR2) response to Antioxidant Response Elements (ARE) (AID 2282992); conditions: HepG2 Attagene ARE/NRF2 reporter, transcription factor activity; actives raise or lower the signal;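 for AC50: reporter mRNA level measured by RT-PCR and capillary electrophoresis fluorescence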
In short: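 Cis-factorial assay: transfected HepG2 reporter library, 24 h dosing, mRNA readout via RT-PCR/CE; DMSO-referenced bidirectional analysis.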

[9] = ATG_Oct_MLP_CIS: Attagene CIS-FACTORIAL HepG2 Assay for human Octamer-Binding Transcription Factor (Oct) (AID 2282993); conditions: HepG2 Attagene cis-factorial Oct reporter, mRNA; actives raise or lower the signal
In short: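 Transfected HepG2 cells, 24 h treatment. Reporter mRNA quantified by RT-PCR–capillary electrophoresis; bidirectional fitting against DMSO.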

[10] = target: Cellular tumor antigen p53 (Homo sapiens) (UniProt P04637); assay: ATG_p53_CIS: Attagene CIS-FACTORIAL HepG2 Assay for human p53 Transcription Factor (AID 2282994); conditions: HepG2 p53 cis-element reporter, Attagene mRNA; actives raise or lower the signal
In short: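 Using HepG2 hepatoma cells carrying cis-acting multiplexed reporters, mRNA induction is detected after a 24 h exposure. Gain- and loss-of-signal responses are fitted relative to DMSO-treated cells.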

[11] = target: Nuclear receptor subfamily 4 group A member 2 (Homo sapiens) (UniProt P43354); assay: ATG_NURR1_TRANS: Attagene TRANS-FACTORIAL HepG2 Assay for human Nuclear Receptor Related Protein 1 (NURR1) (AID 2282985; active = hit-call score of the fitted dose curve at least 0.9, where 1 is the maximum); conditions: HepG2 Attagene TRANS reporter, mRNA readout
In short: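 HepG2 / transient MRTU transfection / 24 h compound exposure / RT-PCR + CE fluorescence of reporter mRNA / gain-of-signal vs DMSO.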

[12] = ATG_M_06_TRANS: Attagene TRANS-FACTORIAL HepG2 Assay for M06 Transcription Factor (Internal Marker) (AID 2282983; active = hit-call score of the fitted dose curve at least 0.9, where 1 is the maximum); conditions: HepG2 Attagene TRANS M06 internal marker reporter
In short: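 HepG2 cells transiently transfected with multiplexed GAL4-UAS reporter transcription units; after 24 h compound exposure, reporter mRNA measured by RT-PCR, FAM-labelled primer extension, HpaI digestion and capillary electrophoresis. Gain-of-signal fitted versus DMSO baseline; background control readout.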

[13] = ATG_M_32_TRANS: Attagene TRANS-FACTORIAL HepG2 Assay for M32 Transcription Factor (Internal Marker) (AID 2282984; active = hit-call score of the fitted dose curve at least 0.9, where 1 is the maximum); conditions: HepG2 Attagene TRANS M32 internal marker reporter
In short: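 Capillary electrophoresis of 6-FAM-labelled reporter fragments gives the signal; data fitted for gain over DMSO negative control. Source: HepG2 cells bearing transient multiple reporter transcription units, 24 h exposure.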

[14] = target: Oxysterols receptor LXR-beta (Homo sapiens) (UniProt P55055); assay: ATG_LXRb_TRANS: Attagene TRANS-FACTORIAL HepG2 Assay for human Liver X Receptor beta (LXRb) (AID 2282981; active = hit-call score of the fitted dose curve at least 0.9, where 1 is the maximum); conditions: HepG2 Attagene TRANS GAL4-LXRb reporter, mRNA
In short: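 Gain-of-signal mRNA reporter endpoint, DMSO as negative control. Transiently transfected HepG2 cells carrying the NR-Gal4 chimera and GAL4-UAS reporter units were treated 24 h; transcripts quantified by RT-PCR and capillary electrophoresis fluorescence.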

[15] = BSK_3C_TissueFactor: BioMAP Diversity Plus: 3C Assay for Tissue Factor Biomarker Activity (AID 2282997); conditions: BioMAP 3C HUVEC, tissue factor biomarker readout; actives raise or lower the signal
In short: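 Primary human umbilical vein endothelial cells in the 3C system were exposed to test chemical for 24 h, then Tissue Factor measured by ELISA. Activity was fitted bidirectionally against DMSO as negative control and baseline.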

[16] = BSK_3C_uPAR: BioMAP Diversity Plus: 3C Assay for Urokinase-type plasminogen activator receptor (uPAR) Biomarker Activity (AID 2282998); conditions: BioMAP 3C HUVEC, uPAR biomarker ELISA; actives raise or lower the signal
In short: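 Readout: ELISA for surface uPAR. System: human umbilical vein endothelial primary cells, 24 h after chemical exposure. Analysis: bidirectional fit, DMSO baseline.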

[17] = BSK_3C_VCAM1: BioMAP Diversity Plus: 3C Assay for Vascular cell adhesion molecule 1 (VCAM1) Biomarker Activity (AID 2282999); conditions: BioMAP 3C HUVEC, VCAM1 ELISA, cytokine-stimulated; actives raise or lower the signal
In short: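 Human umbilical vein endothelial cells (3C system), biomarker read by ELISA 24 h after dosing; bidirectional fit against DMSO baseline. Cytotoxicity tracked by SRB total-protein staining in parallel cultures at biomarker time.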

Measured: AC50

Chain of Transcriptional activator Myb (Homo sapiens) (P10242 whole entry, looked up): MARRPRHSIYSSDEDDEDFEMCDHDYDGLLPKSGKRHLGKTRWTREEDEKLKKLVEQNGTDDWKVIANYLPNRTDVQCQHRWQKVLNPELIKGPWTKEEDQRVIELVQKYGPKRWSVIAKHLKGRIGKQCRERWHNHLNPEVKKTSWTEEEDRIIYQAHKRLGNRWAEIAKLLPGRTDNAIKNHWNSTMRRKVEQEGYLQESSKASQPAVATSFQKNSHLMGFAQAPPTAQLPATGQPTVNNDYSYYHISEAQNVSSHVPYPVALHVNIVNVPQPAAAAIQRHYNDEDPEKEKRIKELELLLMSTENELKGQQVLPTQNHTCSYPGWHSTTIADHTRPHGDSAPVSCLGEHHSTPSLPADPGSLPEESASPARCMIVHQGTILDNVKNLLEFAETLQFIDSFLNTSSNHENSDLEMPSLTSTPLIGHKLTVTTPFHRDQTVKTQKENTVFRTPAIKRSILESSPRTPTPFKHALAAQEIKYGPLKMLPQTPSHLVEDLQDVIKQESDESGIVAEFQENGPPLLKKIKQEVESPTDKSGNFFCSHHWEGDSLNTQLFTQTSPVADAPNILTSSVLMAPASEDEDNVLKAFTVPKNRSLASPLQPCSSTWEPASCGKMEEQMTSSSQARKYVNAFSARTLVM
Chain of Hepatocyte nuclear factor 4-alpha (Homo sapiens) (P41235 whole entry, looked up, the tested form may be a part): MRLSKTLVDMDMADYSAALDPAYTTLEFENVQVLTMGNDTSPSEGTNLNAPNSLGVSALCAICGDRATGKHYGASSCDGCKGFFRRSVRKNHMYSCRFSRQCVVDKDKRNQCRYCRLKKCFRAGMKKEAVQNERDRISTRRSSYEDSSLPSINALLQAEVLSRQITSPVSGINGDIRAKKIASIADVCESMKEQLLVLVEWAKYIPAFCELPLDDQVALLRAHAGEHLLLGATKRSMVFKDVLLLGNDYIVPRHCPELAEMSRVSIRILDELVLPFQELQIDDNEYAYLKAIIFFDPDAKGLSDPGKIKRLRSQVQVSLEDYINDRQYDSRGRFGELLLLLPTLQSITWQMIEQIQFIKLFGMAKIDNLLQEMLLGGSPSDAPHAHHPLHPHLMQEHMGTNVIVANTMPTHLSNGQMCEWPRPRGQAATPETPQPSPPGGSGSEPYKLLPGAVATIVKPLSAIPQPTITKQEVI
Chain of Myc proto-oncogene protein (Homo sapiens) (P01106 whole entry, looked up): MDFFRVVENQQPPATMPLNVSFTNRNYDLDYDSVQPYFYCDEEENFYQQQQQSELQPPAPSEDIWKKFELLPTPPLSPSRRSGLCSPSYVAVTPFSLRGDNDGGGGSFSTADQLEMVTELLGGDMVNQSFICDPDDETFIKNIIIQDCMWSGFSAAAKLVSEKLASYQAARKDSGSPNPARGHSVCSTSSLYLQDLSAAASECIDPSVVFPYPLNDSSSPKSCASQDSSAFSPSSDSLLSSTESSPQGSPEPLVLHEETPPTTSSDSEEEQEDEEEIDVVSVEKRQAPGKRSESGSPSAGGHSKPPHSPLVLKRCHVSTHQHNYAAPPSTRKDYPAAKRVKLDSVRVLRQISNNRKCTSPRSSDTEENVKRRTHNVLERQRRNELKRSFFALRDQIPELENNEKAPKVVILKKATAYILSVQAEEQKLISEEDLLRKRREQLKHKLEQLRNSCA
Chain of Cellular tumor antigen p53 (Homo sapiens) (P04637 whole entry, looked up): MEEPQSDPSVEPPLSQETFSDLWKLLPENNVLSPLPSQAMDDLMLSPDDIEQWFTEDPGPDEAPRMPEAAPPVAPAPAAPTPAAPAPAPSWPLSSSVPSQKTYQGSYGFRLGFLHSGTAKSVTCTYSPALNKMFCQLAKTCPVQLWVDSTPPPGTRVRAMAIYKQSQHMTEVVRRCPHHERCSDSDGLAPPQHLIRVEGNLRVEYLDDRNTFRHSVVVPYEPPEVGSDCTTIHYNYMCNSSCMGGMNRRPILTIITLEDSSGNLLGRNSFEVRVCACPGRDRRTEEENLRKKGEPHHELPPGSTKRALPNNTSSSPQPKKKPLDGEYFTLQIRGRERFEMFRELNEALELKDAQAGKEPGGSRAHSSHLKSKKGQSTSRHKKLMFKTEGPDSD
Chain of Nuclear respiratory factor 1 (Homo sapiens) (Q16656 whole entry, looked up): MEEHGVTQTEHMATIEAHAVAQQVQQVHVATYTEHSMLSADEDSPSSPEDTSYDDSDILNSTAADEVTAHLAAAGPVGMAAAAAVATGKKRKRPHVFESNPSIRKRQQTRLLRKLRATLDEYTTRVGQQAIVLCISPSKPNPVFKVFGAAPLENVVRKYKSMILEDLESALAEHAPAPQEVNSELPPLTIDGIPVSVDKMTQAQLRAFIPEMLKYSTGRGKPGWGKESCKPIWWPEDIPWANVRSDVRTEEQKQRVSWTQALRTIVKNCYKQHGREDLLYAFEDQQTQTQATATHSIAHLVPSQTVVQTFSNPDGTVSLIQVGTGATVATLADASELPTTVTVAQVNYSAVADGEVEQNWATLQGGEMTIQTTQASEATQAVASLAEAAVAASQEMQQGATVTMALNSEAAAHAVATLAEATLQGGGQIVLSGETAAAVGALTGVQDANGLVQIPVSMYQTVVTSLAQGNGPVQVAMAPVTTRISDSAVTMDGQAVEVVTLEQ
Chain of Oxysterols receptor LXR-alpha (Homo sapiens) (Q13133 whole entry, looked up, the tested form may be a part): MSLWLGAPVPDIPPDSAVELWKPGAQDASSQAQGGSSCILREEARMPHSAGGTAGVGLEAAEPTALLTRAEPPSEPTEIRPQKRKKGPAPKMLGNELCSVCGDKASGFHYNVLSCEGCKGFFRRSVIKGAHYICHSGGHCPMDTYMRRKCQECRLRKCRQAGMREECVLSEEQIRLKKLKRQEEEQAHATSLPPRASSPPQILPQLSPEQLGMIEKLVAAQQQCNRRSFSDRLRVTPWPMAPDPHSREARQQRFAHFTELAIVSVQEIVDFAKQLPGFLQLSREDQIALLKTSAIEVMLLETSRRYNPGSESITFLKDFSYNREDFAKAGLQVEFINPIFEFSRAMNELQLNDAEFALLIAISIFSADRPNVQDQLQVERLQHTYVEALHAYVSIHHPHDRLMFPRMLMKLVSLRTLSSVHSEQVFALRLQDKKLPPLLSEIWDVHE
Chain of Oxysterols receptor LXR-beta (Homo sapiens) (P55055 whole entry, looked up, the tested form may be a part): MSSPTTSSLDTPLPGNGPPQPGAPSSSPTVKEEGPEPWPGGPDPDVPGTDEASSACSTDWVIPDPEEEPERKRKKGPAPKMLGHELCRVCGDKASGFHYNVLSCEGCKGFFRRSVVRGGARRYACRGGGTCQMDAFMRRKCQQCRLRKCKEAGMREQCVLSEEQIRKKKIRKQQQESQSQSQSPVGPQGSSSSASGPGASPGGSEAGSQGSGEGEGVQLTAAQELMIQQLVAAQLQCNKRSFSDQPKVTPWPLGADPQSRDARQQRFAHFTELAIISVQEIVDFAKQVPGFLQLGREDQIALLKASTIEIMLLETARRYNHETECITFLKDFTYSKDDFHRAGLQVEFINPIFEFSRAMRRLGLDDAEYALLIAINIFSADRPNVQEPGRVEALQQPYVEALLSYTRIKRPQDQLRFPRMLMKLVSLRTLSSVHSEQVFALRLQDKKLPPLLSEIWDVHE
Chain of Nuclear receptor subfamily 4 group A member 2 (Homo sapiens) (P43354 whole entry, looked up): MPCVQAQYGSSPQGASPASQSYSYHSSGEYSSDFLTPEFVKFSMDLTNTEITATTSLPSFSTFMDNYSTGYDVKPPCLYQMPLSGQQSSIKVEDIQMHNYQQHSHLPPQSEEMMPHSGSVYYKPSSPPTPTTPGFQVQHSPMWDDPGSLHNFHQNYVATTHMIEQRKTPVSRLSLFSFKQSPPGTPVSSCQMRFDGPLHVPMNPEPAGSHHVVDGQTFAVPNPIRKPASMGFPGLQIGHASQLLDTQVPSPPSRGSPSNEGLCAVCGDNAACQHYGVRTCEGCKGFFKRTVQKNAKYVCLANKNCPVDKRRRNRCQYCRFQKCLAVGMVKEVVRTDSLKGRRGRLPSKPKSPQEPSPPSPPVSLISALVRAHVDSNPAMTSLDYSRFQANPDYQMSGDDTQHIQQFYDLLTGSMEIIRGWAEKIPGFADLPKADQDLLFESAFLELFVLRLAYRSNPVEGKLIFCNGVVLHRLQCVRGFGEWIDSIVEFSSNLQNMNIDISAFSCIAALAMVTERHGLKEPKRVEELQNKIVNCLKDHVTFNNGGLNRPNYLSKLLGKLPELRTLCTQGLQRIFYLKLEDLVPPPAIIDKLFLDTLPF

O=C(O)c1cccc(Cl)n1
inactive: [1] | [2] | [3] | [4] | [5] | [6] | [7] | [8] | [9] | [10]

Nc1cc([N+](=O)[O-])ccc1C(=O)O
inactive: [1] | [2] | [11] | [3] | [5] | [6] | [9] | [10]
active: [8] 51.8 µM

CC(C)=CC(=O)O
inactive: [1] | [2] | [12] | [13] | [11] | [3] | [4] | [5] | [6] | [7] | [8] | [9] | [10]

O=S(=O)(O)CCCN1CCOCC1
inactive: [1] | [2] | [12] | [11] | [3] | [4] | [5] | [6] | [8] | [9] | [10]

CCCCN(CCCC)CCCCCCN(CCCC)CCCC
inactive: [1] | [14] | [3] | [4] | [5] | [6] | [8] | [9] | [10]

CCCCCC#CC(=O)OC
active: [7] 23.1 µM | [8] 23.9 µM
inactive: [1] | [12] | [13] | [3] | [4] | [5] | [6] | [9] | [10]

CC(=O)OC(C)(C)C
inactive: [1] | [14] | [2] | [11] | [3] | [4] | [5] | [6] | [7] | [8] | [9] | [10]

CC(=O)CCc1ccc(O)cc1
inactive: [1] | [14] | [12] | [13] | [3] | [4] | [5] | [6] | [7] | [8] | [9] | [10]

[O-]/[N+](=N\O)c1ccccc1
active: [8] 17.3 µM
inactive: [1] | [2] | [12] | [13] | [3] | [4] | [5] | [9] | [10]

CCCCCCCCOC(C)=O
inactive: [1] | [14] | [2] | [12] | [11] | [3] | [4] | [5] | [7] | [8] | [9] | [10]

COC(=O)c1ccc(C(=O)OC)cc1
inactive: [1] | [2] | [12] | [13] | [11] | [3] | [4] | [5] | [7] | [8] | [9] | [15] | [16] | [17]

CC(=O)OC/C=C(C)/C=C/C=C(C)/C=C/C1=C(C)CCCC1(C)C
inactive: [1] | [2] | [13] | [11] | [3] | [6] | [9]
active: [4] 167 µM | [7] 39.8 µM | [8] 3.64 µM | [10] 146 µM
